Screens as filed in PubChem.
NRP1-CendR mod: modulators of CendR peptide binding to NRP-1, primary screen, biochemical, fluorescence polarization, uHTS; Neuropilin-1 (Homo sapiens), O14786; FAM-RPARPAR peptide binding to NRP-1; inhibition, % at 25 µM; 360,000 compounds, 0.85% hits; AID 602438, 2012;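 active means inhibition or corrected inhibition above about 18%, plus a signal ratio from 0.5 to 1.5, limit read from the data, passing the limit was not always enough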
VLA-4 inh: inhibition in human VLA-4 binding assay, primary screen, VLA-4 allosteric modulator project, MLPCN library, flow cytometry, VLA-4 expressing cells | ligand binding flow cytometry | Integrin alpha-4 (Homo sapiens), P13612 | 330,000 compounds, 0.2% hits | inhibition, % (about 7 µM as worked out from the volumes in the protocol); in the data active means inhibition above about 50%
A3A deaminase: APOBEC3A ssDNA deaminase inhibitors, primary screen, selectivity assay for APOBEC3G inhibitor project, biochemical, FAM/TAMRA oligo cleavage fluorescence; 330,000 compounds, 0.41% hits; AID 493011, 2011; recombinant A3A, FAM/TAMRA ssDNA deamination fluorescence; inhibition, % at 20 µM;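 active means at least 40% inhibition at 20 µM here, with at most 30% in a related deaminase screen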;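 further: plate controls were A3A with DMSO for no effect and wells lacking A3A enzyme for full effect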
Target sequence (P31941 whole entry, looked up): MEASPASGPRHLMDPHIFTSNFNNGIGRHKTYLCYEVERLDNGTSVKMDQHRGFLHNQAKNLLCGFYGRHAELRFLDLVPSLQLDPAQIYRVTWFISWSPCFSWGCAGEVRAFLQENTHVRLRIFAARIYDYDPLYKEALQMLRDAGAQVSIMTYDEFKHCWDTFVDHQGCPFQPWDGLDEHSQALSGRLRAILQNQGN
APOBEC3G inh: APOBEC3G DNA deaminase inhibitors, primary screen, biochemical, fluorescence, single-stranded DNA substrate, uHTS | DNA dC->dU-editing enzyme APOBEC-3G (Homo sapiens), Q9HC16 | recombinant A3G, ssDNA deamination FAM/TAMRA fluorescence | inhibition, % at 20 µM | 330,000 compounds, 0.28% hits | AID 493012, 2011;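 active means inhibition of at least 40% at 20 µM, with no more than 30% in the related APOBEC3A deaminase screen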;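 further: plate controls were DMSO wells with A3G for no effect and wells lacking A3G enzyme for full effect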
Target sequence (Q9HC16 whole entry, looked up): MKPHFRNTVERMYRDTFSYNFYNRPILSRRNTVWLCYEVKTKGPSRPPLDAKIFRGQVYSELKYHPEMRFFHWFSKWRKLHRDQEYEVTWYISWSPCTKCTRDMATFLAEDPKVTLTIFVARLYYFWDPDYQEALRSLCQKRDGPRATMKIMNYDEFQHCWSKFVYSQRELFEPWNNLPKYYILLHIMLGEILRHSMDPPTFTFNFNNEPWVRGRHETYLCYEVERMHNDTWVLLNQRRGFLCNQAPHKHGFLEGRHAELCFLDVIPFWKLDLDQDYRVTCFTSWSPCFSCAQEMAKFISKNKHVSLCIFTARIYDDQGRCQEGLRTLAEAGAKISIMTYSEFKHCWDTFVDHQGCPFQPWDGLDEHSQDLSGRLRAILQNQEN
MIN6 prolif-1: inducers of MIN6 beta-cell proliferation, primary screen, ATP luminescence, uHTS; MIN6 cells proliferation, ATPlite luminescence, 48 h; cells starved in 0.2% serum; 100% = growth in 10% serum; proliferation, % at 10 µM; 330,000 compounds, 0.29% hits; AID 2380, 2010;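 active means compounds whose signal lies at least 3.5 SD above the mean of all wells on their plate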;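 further: 0% = DMSO-treated cells in low-serum medium and 100% = 10% serum control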
MIN6 prolif-2: inducers of beta-cell proliferation in MIN6, confirmation, MIN6 cells, mouse | shares compounds with MIN6 prolif-1 | ATPlite luminescence, 48 h; cells kept in 0.2% serum; scaled between 0.2% and 10% serum | proliferation increase, % at 50 µM | 920 tested, under 10 active;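 active means proliferation increase above 40% at any of the four tested concentrations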
Numbers without * were called inactive. In the library only some 1.8% were active in any assay of this set; here they are far more common.

Screening CCOC(=O)c1ccc(N2C(=O)CC(N(C)CCc3ccc(OC)c(OC)c3)C2=O)cc1 (centres undefined) returned NRP1-CendR mod -0.4, VLA-4 inh -5.2, A3A deaminase 0.0, APOBEC3G inh -5.9 and MIN6 prolif-1 -1.6.
For CCOCCCn1c(=NC(=O)c2cccs2)c(C#N)cc2c(=O)n3ccccc3nc21 the results were NRP1-CendR mod -15.5, VLA-4 inh -8.8, A3A deaminase -4.4, APOBEC3G inh -5.0, MIN6 prolif-1 13.5* and MIN6 prolif-2 3.1.
CC(NC(=O)CNC(=O)c1cccs1)c1cccc(C(F)(F)F)c1 (centres undefined) was read as NRP1-CendR mod -11.3, VLA-4 inh -6.0, A3A deaminase 1.4, APOBEC3G inh -1.3 and MIN6 prolif-1 -1.8.
Screening COc1ccc(C(=O)NNS(=O)(=O)c2ccccc2)cc1 returned NRP1-CendR mod -1.8, VLA-4 inh -3.6, A3A deaminase 0.5, APOBEC3G inh -3.0, MIN6 prolif-1 0.0* and MIN6 prolif-2 1.0.
`c1ccc2c(c1)nnn1c3ccccc3nc21` gave VLA-4 inh 29.9, A3A deaminase 1.0, APOBEC3G inh 0.8 and MIN6 prolif-1 -1.7.
`COc1ccc([N+](=O)[O-])cc1NCc1cccnc1` gave NRP1-CendR mod 9.7, VLA-4 inh 6.8, A3A deaminase -1.8, APOBEC3G inh -5.1, MIN6 prolif-1 11.1* and MIN6 prolif-2 2.4.
Screening CCN(CC)CC(=O)N1c2ccccc2Oc2c(c(=O)n(C)c(=O)n2C)C1c1cccc([N+](=O)[O-])c1 (centres undefined) returned NRP1-CendR mod 8.0, VLA-4 inh -2.6, A3A deaminase -0.3, APOBEC3G inh -1.9 and MIN6 prolif-1 0.4.
Screening NC(=O)c1ccc(NC(=O)CCN2C(=O)c3ccccc3C2=O)cc1 returned NRP1-CendR mod 0.3, VLA-4 inh -5.1, A3A deaminase -3.5, APOBEC3G inh 3.4 and MIN6 prolif-1 -2.8.
`Cn1c(SCC(=O)c2ccccc2)nnc1C1COc2ccccc2O1` (centres undefined) gave NRP1-CendR mod 7.9, VLA-4 inh 0.2, A3A deaminase -4.8, APOBEC3G inh 2.2, MIN6 prolif-1 5.6* and MIN6 prolif-2 -0.1.
For COc1ccc(OC)c(C(=O)CSc2nccc(-c3ccc(Br)cc3)n2)c1 the results were NRP1-CendR mod 2.9, VLA-4 inh -5.0, A3A deaminase 2.3, APOBEC3G inh -0.5, MIN6 prolif-1 5.6* and MIN6 prolif-2 -3.1.
Screening CCCCOC(=O)CSc1nc2c(c(=O)[nH]c(=O)n2C)n1C/C=C(\C)Cl returned NRP1-CendR mod 5.3, VLA-4 inh 31.1, A3A deaminase -5.3, APOBEC3G inh -3.0, MIN6 prolif-1 5.4* and MIN6 prolif-2 -3.9.
Screening O=C(CCNS(=O)(=O)c1ccc(Br)cc1)Nc1cccc(F)c1 returned NRP1-CendR mod 2.3, VLA-4 inh -14.7, A3A deaminase -2.5, APOBEC3G inh -3.8 and MIN6 prolif-1 0.0.
For CCOC(=O)C1(Cc2ccccc2)C(=O)Nc2ccccc21 (centres undefined) the results were NRP1-CendR mod -9.5, VLA-4 inh 4.5, A3A deaminase -1.3, APOBEC3G inh -5.7 and MIN6 prolif-1 1.2.
Screening CCC(=O)N1CCc2cc(OC)c(OC)cc2C1COc1ccc(F)cc1 (centres undefined) returned NRP1-CendR mod 4.9, VLA-4 inh -4.7, A3A deaminase -3.8, APOBEC3G inh -6.7, MIN6 prolif-1 9.3* and MIN6 prolif-2 -0.9.
For COc1ccc(N2C(=NC(=O)C3CC3)SC3CS(=O)(=O)CC32)cc1Cl (centres undefined) the results were NRP1-CendR mod 18.7, VLA-4 inh 5.9, A3A deaminase -7.0, APOBEC3G inh -8.2, MIN6 prolif-1 11.4* and MIN6 prolif-2 -0.5.
For CCN1C(=O)/C(=C2/SC(C)=C(C)N2CC)SC1=S the results were NRP1-CendR mod -68.6, VLA-4 inh 7.9, A3A deaminase -6.3, APOBEC3G inh -8.3, MIN6 prolif-1 7.5* and MIN6 prolif-2 1.1.
Screening CCCc1cc(=O)oc2cc(C)cc(OCc3nn[nH]n3)c12 returned NRP1-CendR mod -9.1, VLA-4 inh 1.3, A3A deaminase -4.1, APOBEC3G inh -5.9 and MIN6 prolif-1 0.3.
COc1ccc(CCN(C)C(=O)c2cc(-c3ccccc3)nc3ccc(C)cc23)cc1OC was read as NRP1-CendR mod 6.7, VLA-4 inh 12.0, A3A deaminase -2.9, APOBEC3G inh -7.5, MIN6 prolif-1 11.0* and MIN6 prolif-2 -6.0.
Screening Cc1cc(=O)[nH]c2nnc(-c3ccc(Br)cc3)n12 returned NRP1-CendR mod -5.8, VLA-4 inh 16.3, A3A deaminase 2.2, APOBEC3G inh 0.2 and MIN6 prolif-1 -6.7.
`CC1(C)CNC(=O)CC(C)(C)N1O` gave NRP1-CendR mod 12.4, VLA-4 inh 10.4, A3A deaminase -4.7, APOBEC3G inh -6.0, MIN6 prolif-1 6.6* and MIN6 prolif-2 -4.3.
For O=C(NCc1ccccn1)C(=O)Nc1cc2c3c(c1)CC(=O)N3CCC2 the results were NRP1-CendR mod -2.8, VLA-4 inh 6.7, A3A deaminase 7.9, APOBEC3G inh 1.6 and MIN6 prolif-1 6.0.
Screening CCCCn1c(SCC(=O)Nc2sc3c(c2C(N)=O)CCC3)nnc1-c1ccccc1 returned NRP1-CendR mod -9.1, VLA-4 inh -10.3, A3A deaminase -2.1, APOBEC3G inh -4.4, MIN6 prolif-1 8.3* and MIN6 prolif-2 -6.2.
Screening Cc1cccc(-c2n[nH]c(=S)n2Cc2ccccc2)c1 returned NRP1-CendR mod -16.9, VLA-4 inh -2.3, A3A deaminase 0.3, APOBEC3G inh 20.2, MIN6 prolif-1 6.3* and MIN6 prolif-2 -4.5.
For Cc1c(C(=O)N2CCCCC2)c(S(=O)(=O)N2CCC(C)CC2)c(C)n1C the results were NRP1-CendR mod 12.4, VLA-4 inh -0.2, A3A deaminase -2.3, APOBEC3G inh -3.4 and MIN6 prolif-1 6.4.
`O=C(O)c1ccccc1C(=O)Nc1nccs1` gave NRP1-CendR mod 7.0, VLA-4 inh -8.7, A3A deaminase -1.8, APOBEC3G inh -11.8 and MIN6 prolif-1 -0.5.
`C=CCOn1c(=O)c(-c2ccc(F)cc2)[n+]([O-])c2ccccc21` gave NRP1-CendR mod 7.0, A3A deaminase 0.2, APOBEC3G inh -3.8, MIN6 prolif-1 10.7* and MIN6 prolif-2 2.6.
COCCN1C(=O)N[C@@H](c2cccs2)C(C(=O)OC)=C1C was read as NRP1-CendR mod -7.4, A3A deaminase -2.4, APOBEC3G inh -10.3 and MIN6 prolif-1 -0.6.
Screening CS(=O)(=O)N(CC(=O)N1CCCC1)c1cccc(F)c1 returned NRP1-CendR mod -1.5, VLA-4 inh -7.0, A3A deaminase -4.8, APOBEC3G inh -1.0 and MIN6 prolif-1 0.5.
